Test results from PubChem BioAssay.
Activity calls are given as the source filed them.

Experiments:
[1] = compound effects on differentiated 3T3-L1 adipocyte viability – cell-based, 3T3-L1 adipocytes, calcein-AM fluorescence, 48 h, basal, profiling panel (AID 1163); settings: 3T3-L1 adipocytes viability, higher = more signal
[2] = compound effects on hepatocellular carcinoma cell viability – HepG2, calcein-AM fluorescence, 48 h, basal, profiling panel (AID 1164); settings: higher = more signal
[3] = compound effects on multiple myeloma cell viability – MM1S, calcein-AM fluorescence, 48 h, basal, profiling panel (AID 1165); settings: higher = more signal;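 note: viability of MM1S multiple myeloma cells under basal unstimulated conditions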
[4] = calcein-AM signal in unstimulated myeloma cells – cell-based, calcein-AM fluorescence, 48 h, PK04 Diversity Set, profiling panel (AID 1166); settings: RPMI8226 myeloma viability, higher = more signal;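 note: cells grown under basal conditions without added stimulus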
[5] = JC-1 mitochondrial signal, unstimulated HepG2 cells – cell-based, JC-1 fluorescence, 24 h, 100 nL compound, profiling panel (AID 1167); settings: HepG2 mitochondrial potential, higher = more signal
[6] = JC-1 mitochondrial signal, unstimulated adipocytes – cell-based, JC-1 fluorescence, 3T3-L1 adipocytes, 24 h, 100 nL compound, profiling panel (AID 1168); settings: JC-1 mitochondrial fluorescence, higher = more signal, called active from +8 up or from −8 down
[7] = JC-1 mitochondrial signal, unstimulated myeloma cells – cell-based, JC-1 fluorescence, RPMI8226, 24 h, 100 nL compound, profiling panel (AID 1169); settings: JC-1 mitochondrial potential fluorescence, higher = more signal
[8] = JC-1 mitochondrial signal, unstimulated MM1S myeloma – cell-based, JC-1 fluorescence, 24 h, 100 nL compound, profiling panel (AID 1170); settings: MM1S mitochondrial potential, higher = more signal
[9] = resazurin metabolic signal in A549 cells – cell-based, resazurin fluorescence, 24 h, PK04 Diversity Set, profiling panel (AID 1171); settings: A549 viability, higher = more signal, called active from +8 up or from −8 down
[10] = resazurin metabolic signal in HepG2 cells – cell-based, resazurin fluorescence, 24 h, PK04 Diversity Set, profiling panel (AID 1172); settings: HepG2 viability, higher = more signal
[11] = budding yeast growth changes without added modifier – OD600, strain BY4716, 24 h, basal condition, primary screen (AID 1173); settings: S. cerevisiae BY4716 growth, OD600, 24 h; higher = more signal, called active from +8 up or from −8 down
[12] = viability profiling in MM1S myeloma cells – cell-based, resazurin fluorescence, basal, 24 h, PK04 Diversity Set, profiling panel (AID 1174); settings: higher = more signal, called active from +8 up or from −8 down
[13] = molecular target: Dihydroorotate dehydrogenase (quinone), mitochondrial (Plasmodium falciparum (isolate 3D7)) (UniProt Q08210); assay: inhibition of P. falciparum DHODH – biochemical, C-terminal His tag, absorbance 600 nm, primary screen (AID 1175); settings: PfDHODH enzyme, DCIP absorbance 600 nm; higher = more signal, called active from +8 up or from −8 down;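 note: recombinant parasite enzyme with a five histidine tag at its C terminus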
[14] = growth modulation of vineyard yeast isolate – strain RM11-1a, OD600, basal, 24 h, primary screen (AID 1177);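 note: cultures grown under basal conditions with no added stressor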; settings: S. cerevisiae RM11-1a growth, OD600, 24 h; higher = more signal, called active from +8 up or from −8 down
[15] = growth of efflux-deficient E. coli DRC39 – strain DRC39, OD650, 24 h, E. coli filamentation inducers, primary screen (AID 1178);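 note: growth measured as culture turbidity by optical density at 650 nm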; settings: E. coli DRC39 acrAB, higher = more signal, called active from +8 up or from −8 down
[16] = growth of efflux-deficient E. coli DRC39 – strain DRC39, OD650, 48 h, E. coli filamentation inducers, primary screen (AID 1179);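 note: screen aims at cell division blockers that make cells filament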; settings: E. coli DRC39 delta-acrAB growth, higher = more signal, called active from +8 up or from −8 down
[17] = viability profiling in RPMI8226 myeloma cells – cell-based, resazurin fluorescence, basal, 24 h, PK04 Diversity Set, profiling panel (AID 1180); settings: higher = more signal;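 note: RPMI8826 multiple myeloma cell line at 5000 cells per well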
[18] = molecular target: E3 ubiquitin-protein ligase XIAP (Homo sapiens) (UniProt P98170); assay: small molecules binding XIAP protein – biophysical, small-molecule microarray, fluorescence 635 nm, primary screen (AID 1181); settings: higher = more signal;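 note: score merges 667 nm emission and signal to noise over triplicate slides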
[19] = tested on: XIP peptide (Xip251-270) binding; assay: XIP fragment 251-270 binding compounds – biochemical, small-molecule microarray, fluorescence 635/667 nm, 0.1 µg/mL protein, primary screen (AID 1182); settings: fluorescent protein binding, 635 nm, higher = more signal, called active from +8 up or from −8 down
XIP peptide (Xip251-270) = assay: compounds binding XIP fragment 251-270 – biochemical, small-molecule microarray, fluorescence 635/667 nm, 0.5 µg/mL protein, primary screen (AID 1183); settings: fluorescence 635 nm, higher = more signal

Dihydroorotate dehydrogenase (quinone), mitochondrial (Plasmodium falciparum (isolate 3D7)), sequence (Q08210 whole entry, looked up): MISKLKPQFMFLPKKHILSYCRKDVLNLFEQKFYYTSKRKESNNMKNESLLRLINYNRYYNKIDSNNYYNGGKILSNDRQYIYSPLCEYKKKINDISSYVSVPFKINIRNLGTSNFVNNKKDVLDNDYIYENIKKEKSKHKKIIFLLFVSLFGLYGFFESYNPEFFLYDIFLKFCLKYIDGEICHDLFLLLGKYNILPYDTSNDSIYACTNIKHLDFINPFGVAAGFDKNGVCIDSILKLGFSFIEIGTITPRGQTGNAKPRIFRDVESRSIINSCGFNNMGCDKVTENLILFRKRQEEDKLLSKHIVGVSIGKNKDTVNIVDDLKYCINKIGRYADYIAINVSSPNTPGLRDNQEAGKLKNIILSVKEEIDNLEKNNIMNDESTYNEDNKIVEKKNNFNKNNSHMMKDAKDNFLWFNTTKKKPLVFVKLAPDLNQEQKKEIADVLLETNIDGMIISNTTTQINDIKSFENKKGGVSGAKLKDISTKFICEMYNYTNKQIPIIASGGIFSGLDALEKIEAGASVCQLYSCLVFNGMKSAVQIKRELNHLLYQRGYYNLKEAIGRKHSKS
E3 ubiquitin-protein ligase XIAP (Homo sapiens), sequence (P98170 whole entry, looked up, the tested form may be a part): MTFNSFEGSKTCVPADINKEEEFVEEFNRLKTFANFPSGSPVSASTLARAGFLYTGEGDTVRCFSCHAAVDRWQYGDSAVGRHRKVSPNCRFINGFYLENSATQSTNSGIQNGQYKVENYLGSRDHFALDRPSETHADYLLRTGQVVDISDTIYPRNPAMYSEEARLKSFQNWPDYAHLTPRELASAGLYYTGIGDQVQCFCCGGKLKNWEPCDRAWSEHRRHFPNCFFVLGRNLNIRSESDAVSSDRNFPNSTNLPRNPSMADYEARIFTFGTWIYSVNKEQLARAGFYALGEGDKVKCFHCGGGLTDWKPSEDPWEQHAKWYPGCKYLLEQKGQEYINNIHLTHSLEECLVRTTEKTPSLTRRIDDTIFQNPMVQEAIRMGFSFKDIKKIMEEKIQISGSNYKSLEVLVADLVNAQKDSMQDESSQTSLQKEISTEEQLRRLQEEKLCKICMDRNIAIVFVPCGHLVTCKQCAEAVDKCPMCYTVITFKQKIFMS

SMILES	z-score [1]	z-score [2]	z-score [3]	z-score [4]	z-score [5]	z-score [6]	z-score [7]	z-score [8]	z-score [9]	z-score [10]	z-score [11]	z-score [12]	composite z-score [13]	z-score [14]	z-score [15]	z-score [16]	z-score [17]	composite z-score [18]	composite z-score [19]	composite z-score (XIP peptide (Xip251-270))
C=C(CCCC)/C(=C/C[C@H](OC(=O)c1ccncc1)c1ccc(CO)o1)c1cnc2ccccc2c1	0.87	-0.76	-2.31	0.117	0.265	1.03 (inactive)	0.519	-0.656	0.274 (inactive)	0.921	-1.7 (inactive)	0.511 (inactive)	-6.96 (inactive)	-0.716 (inactive)	1.67 (inactive)	1.01 (inactive)	0.874	-0.105	0.291 (inactive)	0.413
O=c1n(-c2ccccc2)c(=O)n2n1CC(COc1ccccc1)=C1[C@@H](CCc3ccccc3)OB(O)C[C@@H]12	0.0728	-0.28	-0.0893	-0.364	-0.251	1.31 (inactive)	-0.555	0.615	-0.665 (inactive)	0.312	-2.19 (inactive)	-0.933 (inactive)	0.91 (inactive)	-0.424 (inactive)	2.4 (inactive)	1.4 (inactive)	-0.672	-0.144	1.45 (inactive)	-0.0257
O=C1c2ccccc2[C@@]2(Cc3ccccc3N(CC(F)(F)F)C2=O)[C@H](c2ccc(CO)cc2)N1Cc1ccccc1C(F)(F)F	0.559	-0.167	0.733	-1.08	0.288	1.05 (inactive)	0.753	0.197	-0.203 (inactive)	0.528	-0.829 (inactive)	1.02 (inactive)	-3.56 (inactive)	-0.49 (inactive)	-0.136 (inactive)	-0.344 (inactive)	1.05	-0.0446	-0.765 (inactive)	-1.23
O=C(NCC(F)(F)F)[C@@H]1c2ccccc2C(=O)N(C2Cc3ccccc3C2)[C@H]1c1ccc(CO)cc1	0.752	-0.016	0.557	-1.11	3.1	0.676 (inactive)	0.0903	-0.0546	1.05 (inactive)	0.983	-1.06 (inactive)	1.49 (inactive)	-1.16 (inactive)	-0.763 (inactive)	0.46 (inactive)	0.249 (inactive)	1.61	-0.22	-0.729 (inactive)	-1.33
C[N+](C)(C)CCCCNC(=O)[C@@H]1C[C@@H]2C(=O)NCC(=O)N2[C@@H]1c1cccc(OCCO)c1	-0.0369	0.653	0.499	0.089	1.04	0.294 (inactive)	-0.361	-0.552	-0.105 (inactive)	0.165	-0.0902 (inactive)	1.38 (inactive)	-27.8 (active)	-1.21 (inactive)	1.87 (inactive)	1.77 (inactive)	0.356	0.602	0.71 (inactive)	0.865
C=C(C1=CCN(S(=O)(=O)c2ccc(C)cc2)C1)[C@@H](OC(C)=O)[C@@H]1CCCN1S(=O)(=O)c1ccccc1[N+](=O)[O-]	1.9	-3.37	-3.21	-4.14	1.04	0.496 (inactive)	-1.21	-2.86	0.0974 (inactive)	0.174	-0.372 (inactive)	-7.03 (inactive)	1 (inactive)	1.39 (inactive)	2.93 (inactive)	1.38 (inactive)	-4.54	-0.301	0.698 (inactive)	-0.737
COC(=O)c1c(CC[C@@H](CO)NC(=O)Nc2ccc(OC)cc2)oc(C(=O)Cc2ccccc2)c1C(=O)OC	1.01	-0.255	-0.581	0.141	-0.115	0.695 (inactive)	-0.204	0.212	0.367 (inactive)	-0.325	-2.3 (inactive)	0.955 (inactive)	-1.09 (inactive)	1.22 (inactive)	1.46 (inactive)	0.987 (inactive)	0.173	-0.0525	0.684 (inactive)	0.678
C=CCN1C(=O)[C@@]2(O[C@@H](CCO)[C@H]([Si](C)(C)c3ccc(OC)cc3)[C@H]2C)c2cc(N(C=O)c3ccccc3)ccc21	0.412	-4.73	-2.68	-4.39	-2.22	1.53 (inactive)	-1.05	-2.14	-4.7 (inactive)	-6.2	-0.425 (inactive)	-8.88 (active)	-0.459 (inactive)	-0.592 (inactive)	2.62 (inactive)	1.81 (inactive)	-6.21	-0.0203	0.527 (inactive)	0.345
CC(C)(C)OC(=O)CC[C@@]12N=C(c3ccc(OCCCO)cc3)O[C@@H]1c1ccccc1N(Cc1ccccc1)C2=O	1.87	-0.186	-1.9	-3.34	0.624	1.69 (inactive)	-0.778	1.44	0.345 (inactive)	0.375	-0.075 (inactive)	-0.0313 (inactive)	0.463 (inactive)	1.17 (inactive)	1.59 (inactive)	0.358 (inactive)	0.574	-0.635	1.63 (inactive)	0.693
